From PubChem BioAssay
Hits are enriched below; roughly 12% of the tested compounds scored in any of these assays.
TDP1 block: qHTS Assay for Inhibitors of Tyrosyl-DNA Phosphodiesterase (TDP1); Tyrosyl-DNA phosphodiesterase 1 (Homo sapiens), Q9NUW8; 350,000 compounds, 0.28% hits; recombinant TDP1, AlphaScreen DNA substrate cleavage; Potency, µM (highest dose often 130 µM), for the others: at the highest dose activity change, negative = inhibition, hits mostly inhibitors; further: on the % scale 0 is the no-effect control and ±100 the full control effect; nearly all actives have a fitted effect of over 40% in size
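Recombinant E. coli-expressed Tdp1 (1 nM) preincubated with compound 15 min at RT, then 5'-biotin/3'-phosphotyrosine-FITC DNA substrate (15 nM) added for 5 min. AlphaScreen beads (10 ug/ml) added, 10 min RT; tyrosine-FITC cleavage read as signal loss.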
HP1b binding inh: HTS for Inhibitors of HP1-beta Chromodomain Interactions with Methylated Histone Tails; Potency, µM (titrated, usually from 114 µM), for the others: top-dose activity change, negative = inhibition, actives largely listed as inhibitors; AlphaScreen HP1-beta / biotin-H3K9me3 peptide binding; 390,000 compounds, 0.56% hits; AID 540317, 2011; further: nearly all actives have a fitted effect of over 70% in size
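Compound inhibition of the preformed complex between 50 nM HP1-beta and 50 nM biotinylated H3K9me3 peptide was read by AlphaScreen. Buffer was PBS pH 7.4 with 0.01% Tween-20. Incubations ran 30 min at room temperature, with 10 ug/mL donor/acceptor beads.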
Sfp PPTase inh: qHTS Assay for Inhibitors of Bacillus subtilis Sfp phosphopantetheinyl transferase (PPTase) | Biochemical Sfp PPTase activity, qHTS | Potency, µM, for inactives: largest response in the series, negative = inhibition, hits mostly inhibitors | 310,000 compounds, 3.5% hits;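 further: the enzyme is Sfp with the accession as filed and its product quenches rhodamine fluorescence; 0% = enzyme reaction without inhibitor and -100% = no enzyme wells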
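Sfp 15 nM + cpd, 15 min RT; start w/ rhodamine-CoA 5 uM, BHQ-2-YbbR 12.5 uM (final); 50 mM Hepes pH 7.6, 10 mM MgCl2, 0.01% NP-40, 0.01% BSA; read 525/598 nm at 0 and 30 min.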
JMJD2A Tudor inh: qHTS Assay for Inhibitors of JMJD2A-Tudor Domain; Lysine-specific demethylase 4A (Homo sapiens), O75164; AlphaScreen JMJD2A-Tudor / H3K4me3 peptide binding; Potency, µM (highest dose often 114 µM), without a hit: at the top dose activity change, negative = inhibition, actives largely listed as inhibitors; 390,000 compounds, 4.4% hits; AID 504339, 2011; further: on the % scale 0 is the no-effect control and ±100 the full control effect; nearly all actives have a fitted effect of over 50% in size
G9a block: qHTS Assay for Inhibitors of Histone Lysine Methyltransferase G9a | Histone-lysine N-methyltransferase EHMT2 (Homo sapiens), Q96KQ7 | AID 504332, 2011 | 350,000 compounds, 8.8% hits | G9a H3K9 monomethylation, AlphaScreen, 2 h | Potency, µM (doses to about 102 µM), without a hit: at the top dose activity, negative = inhibition, actives largely listed as inhibitors; further: on the % scale 0 is the no-effect control and ±100 the full control effect; nearly all actives have a fitted effect of over 75% in size
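Step 1: enzyme (final 20 nM) with compound, 15 min RT. Step 2: substrate peptide 500 nM and SAM 20 uM, 2 h RT. Step 3: anti-H3K9me1 antibody and AlphaScreen beads, 10 min, then plate read.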
BAZ2B inh: qHTS Assay for Inhibitors of BAZ2B; Bromodomain adjacent to zinc finger domain protein 2B (Homo sapiens), Q9UIF8; AlphaScreen BAZ2B-H3K14Ac peptide displacement; Potency, µM (series often up to 114 µM), without a hit: at the top dose activity change, negative = inhibition, most hits filed as inhibitors; 360,000 compounds, 4.4% hits; AID 504333, 2011; further: on the % scale 0 is the no-effect control and ±100 the full control effect; nearly all actives have a fitted effect of over 60% in size
Target sequence (Q9UIF8 whole entry, looked up, the tested form may be a part): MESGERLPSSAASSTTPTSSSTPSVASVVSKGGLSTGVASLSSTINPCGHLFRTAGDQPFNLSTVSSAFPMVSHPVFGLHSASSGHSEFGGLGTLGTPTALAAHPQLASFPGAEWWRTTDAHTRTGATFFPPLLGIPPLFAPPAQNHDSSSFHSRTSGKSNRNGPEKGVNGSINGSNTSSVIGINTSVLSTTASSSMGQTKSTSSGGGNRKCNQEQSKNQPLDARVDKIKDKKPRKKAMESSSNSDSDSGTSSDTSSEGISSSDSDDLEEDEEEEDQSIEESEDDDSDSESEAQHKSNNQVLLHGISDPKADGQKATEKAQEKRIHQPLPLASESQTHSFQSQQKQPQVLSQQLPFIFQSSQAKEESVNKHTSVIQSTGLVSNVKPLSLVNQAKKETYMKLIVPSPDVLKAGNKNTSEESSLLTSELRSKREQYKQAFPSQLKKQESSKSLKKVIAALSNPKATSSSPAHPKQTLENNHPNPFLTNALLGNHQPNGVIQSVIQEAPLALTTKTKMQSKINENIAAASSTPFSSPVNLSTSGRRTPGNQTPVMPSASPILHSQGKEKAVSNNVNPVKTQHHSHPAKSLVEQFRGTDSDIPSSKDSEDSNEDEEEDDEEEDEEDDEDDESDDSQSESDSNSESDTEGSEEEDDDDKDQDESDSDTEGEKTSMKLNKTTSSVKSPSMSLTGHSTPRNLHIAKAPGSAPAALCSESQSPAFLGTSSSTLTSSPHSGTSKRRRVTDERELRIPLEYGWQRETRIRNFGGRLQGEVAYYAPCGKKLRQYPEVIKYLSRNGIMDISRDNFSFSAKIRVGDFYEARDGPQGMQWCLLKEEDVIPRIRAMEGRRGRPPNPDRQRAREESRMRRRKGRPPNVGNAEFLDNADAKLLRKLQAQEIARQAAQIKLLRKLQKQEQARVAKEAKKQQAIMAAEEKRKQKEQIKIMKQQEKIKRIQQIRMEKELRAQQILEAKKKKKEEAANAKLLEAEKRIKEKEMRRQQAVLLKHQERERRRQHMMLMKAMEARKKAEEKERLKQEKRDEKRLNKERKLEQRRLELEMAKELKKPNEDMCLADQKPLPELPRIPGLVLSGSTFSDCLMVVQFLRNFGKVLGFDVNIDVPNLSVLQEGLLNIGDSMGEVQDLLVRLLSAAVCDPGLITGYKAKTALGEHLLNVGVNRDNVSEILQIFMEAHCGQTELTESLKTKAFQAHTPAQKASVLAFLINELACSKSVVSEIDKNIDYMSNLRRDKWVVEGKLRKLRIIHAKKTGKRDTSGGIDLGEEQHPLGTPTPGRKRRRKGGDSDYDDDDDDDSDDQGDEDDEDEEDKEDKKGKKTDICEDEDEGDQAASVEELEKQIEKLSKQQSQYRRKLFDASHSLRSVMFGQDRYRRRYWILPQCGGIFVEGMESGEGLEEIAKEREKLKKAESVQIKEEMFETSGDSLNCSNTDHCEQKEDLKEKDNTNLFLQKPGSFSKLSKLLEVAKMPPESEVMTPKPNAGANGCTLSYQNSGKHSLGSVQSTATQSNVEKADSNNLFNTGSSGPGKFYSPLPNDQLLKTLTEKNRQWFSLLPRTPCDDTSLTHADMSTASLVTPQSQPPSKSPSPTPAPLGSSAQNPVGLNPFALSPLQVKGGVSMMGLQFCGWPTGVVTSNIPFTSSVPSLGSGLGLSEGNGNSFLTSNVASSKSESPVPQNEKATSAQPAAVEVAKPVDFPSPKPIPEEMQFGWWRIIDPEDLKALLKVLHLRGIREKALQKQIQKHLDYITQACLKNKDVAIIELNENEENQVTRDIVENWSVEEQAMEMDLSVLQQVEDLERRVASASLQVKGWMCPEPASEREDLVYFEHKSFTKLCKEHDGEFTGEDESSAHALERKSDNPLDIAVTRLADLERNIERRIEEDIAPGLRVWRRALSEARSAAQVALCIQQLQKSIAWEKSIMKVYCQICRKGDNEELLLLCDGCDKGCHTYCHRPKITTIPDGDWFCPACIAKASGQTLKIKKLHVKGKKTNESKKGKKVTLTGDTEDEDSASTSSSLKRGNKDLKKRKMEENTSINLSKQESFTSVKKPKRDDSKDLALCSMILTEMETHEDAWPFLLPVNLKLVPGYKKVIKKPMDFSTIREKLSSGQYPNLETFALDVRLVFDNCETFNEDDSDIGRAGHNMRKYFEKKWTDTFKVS
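Complex of BAZ2B and biotin-H3K14Ac (50 nM apiece) forms over 30 min at RT, then faces library compounds up to 110 uM for another 30 min; AlphaScreen beads added, 20 min dark incubation, luminescence read.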
Starred values were filed as active, the others as inactive; ? = inconclusive; . = no result given; ! = not confirmed by another sample; [ ] = remark or other dose. The call rests on the fitted dose curve; in most records, active means well fitted curve in the direction sought with a large enough effect; inconclusive means small, poorly fitted or top-dose-only effect, or another doubt; inactive means no such curve, though single readings can be large; an effect the other way counts as inactive or inconclusive. Potency means the concentration at half of the fitted maximal effect.

SMILES	TDP1 block	HP1b binding inh	Sfp PPTase inh	JMJD2A Tudor inh	G9a block	BAZ2B inh
COc1cccc(/C=N/N2C(=O)CSC2=S)c1O	0%	?	?	10µM*	8.9µM*	3.2µM*
COc1cc(OC)cc(-c2n[nH]c(=S)n2-c2ccc3c(c2)OCO3)c1	6%	-3%	?	20µM*	1.8µM*	-11%
O=C(NC(=S)N1CCOCC1)c1cn(-c2ccccc2)nc1-c1ccccc1	1%	36%	.	-28%	?	-37%
CC1(C)CC(NC(=O)c2cc(S(=O)(=O)N3CCOCC3)c(Cl)cc2Cl)CC(C)(C)N1	0%	35%	.	-1%	8%[0.501 µM]	50µM*
CCCCCCCCCCOC(=O)Cn1c(COc2ccc(OC)cc2)[n+](C)c2ccccc21	6%	16%	35µM*	?	?	-17%
COc1ccccc1NC(=O)CSc1ccc(-c2cccs2)nn1	-1%	24%	15%	2%	?	2%
Cc1nn(CC(=O)O)c(C)c1N	.	19%	-2%	2%	7%[59 µM]	4%
COc1ccc(N(CC(=O)NCCC2=CCCCC2)S(=O)(=O)c2ccccc2)c(OC)c1	3%	24%	-1%	-21%	?	-24%
CCCCOC(=O)Cn1c(=O)n(CC(=O)OCCCC)c2ccccc21	0%	38%	20%	2%	27%	0%
Cc1ccc(OCC(=O)Nc2ccc(S(=O)(=O)N3CCCC3)cc2)cc1	7%	24%	-4%	-4%	79µM*	0%
COc1nc(-c2ccccc2)cc(-c2ccc(OC)c(OC)c2)n1	0%	99%	?	28%	-49%[2.33 µM]	21%
S=c1[nH]nc(Cc2sc(-c3ccccc3)nc2-c2ccccc2)o1	10%	2%	6%	-32%	28µM*	?
Cc1ccc(-c2nn3c(-c4ccccc4C)nnc3c3ccccc23)cc1	3%	37%	.	2%	-3%[59 µM]	4%
Cc1ccc(N2CCN(c3ccc(C)cc3)C2c2ccncc2)cc1	9%	?	45µM*	-33%[11.4 µM]	35µM*	-77%
CCOc1ncccc1C(=O)Nc1ccc(C)c(S(=O)(=O)N2CCCCCC2)c1	-5%	46%	.	20µM*	12%[59 µM]	0%
Cc1ccccc1SCC(=O)OCC(=O)NCCNC(=O)COC(=O)CSc1ccccc1C	-9%[0.505 µM]	37%	.	-9%	50µM*	-13%
c1ccc2c(CCc3ccncc3)cccc2c1	.	74%	.	3%	.	.
CCOC(=O)c1ccc(NC(=O)c2c(NCc3cccs3)sc3c2CCCCC3)cc1	6%	-23%	.	56µM*	7.9µM*	?
O=C(c1ccc2c(=O)n(Cc3ccccc3Cl)c(=S)[nH]c2c1)N1CCOCC1	1%	47%	6%	1%	9%	-5%
Cc1ccccc1-n1cc(-c2ccc(Br)cc2)nc1SCC(N)=O	6%	-10%	-5%	?	-39%[59 µM]	?
COc1ccc(Cl)cc1/C=C1/C(=O)ON=C1C	.	13%	50µM*	-29%	?	-27%
Cc1cc(C(=O)N2CCN(C/C=C/c3ccccc3)CC2)no1	6%	23%	-7%	-1%	50µM*	-4%
Cc1ccc(CCNC(=O)CC2Oc3ccc(C)cc3NC2=O)cc1 (stereo not drawn)	3%	56%	6%	-12%	-9%	-3%
CCOC(=O)COc1ccc(CC)cc1C(=O)c1ccn2nc(-c3ccc(F)cc3)cc2n1	-5%	45%	.	0%	10%[59 µM]	-15%
CCn1ccnc1[C@@H]1C[C@H]2CN(Cc3ccccc3OC)C(=O)[C@]23CCCN13	-4%	13%[57 µM]	2%	0%	.	5%
SMILES	TDP1 block	HP1b binding inh	Sfp PPTase inh	JMJD2A Tudor inh	G9a block	BAZ2B inh
Cc1ccc(S(=O)(=O)N2CCN(C(=O)CN3C(=O)c4ccc([N+](=O)[O-])cc4C3=O)CC2)cc1C	2%	21%	.	-15%	?	6%
CCCCc1oc2ccccc2c1C(=O)c1cc(I)c(N(CC)CCOCC)c(I)c1	5%	-6%	.	56µM*	.	.
Cc1ccc(/C([O-])=C(/C(=S)Nc2ccc(SC(F)F)cc2)[n+]2ccccc2)cc1[N+](=O)[O-]	3%	-21%	13µM*	?	22µM*	?
C#C[C@@]1(OC(C)=O)CC[C@@H]2[C@@H]3CCC4=C[C@@H](OC(C)=O)CC[C@H]4[C@H]3CC[C@]21C	13%[21 µM]	.	-12%	.	17%[21.5 µM]	.
CCCN(CCC)C(=O)CSc1ncccc1C(=O)O	1%	23%	?	89µM*	?	-1%
Cc1ccc(NC(=O)c2cc(NC(=O)c3ccccc3C(=O)O)ccc2N2CCCCC2)cc1	0%	14%	-26%	-22%	14µM*	?
CCOC(=O)c1c(NC(=O)/C=C/C(=O)O)sc(C)c1-c1ccc(C)c(C)c1	3%	0%	25µM*	-32%	.	?
COc1ccccc1C(=O)NCCC(=O)NC(C)c1ccc(-n2ccnc2)cc1 (stereo not drawn)	-7%	35%	.	-16%	20µM*	-14%
Cc1ccc(S(=O)(=O)c2nc(-c3ccc(F)cc3)oc2N2CCN(c3ccccc3)CC2)cc1	1%	19%	.	?	?	?
CCCCN=Cc1sc2ccc(OCC)cc2c1O	11%	?	1%	28µM*	?	79µM*
CCCCC/C=C\CC(O)/C=C/c1cccc(CC(O)CCCCO)n1 (stereo not drawn)	-13%[56.1 µM]	.	28%	.	17µM*!	.
COc1ccc(CCNc2oc(/C=C/c3cc(OC)c(OC)c(OC)c3)nc2C#N)cc1OC	0%	16%	.	-7%	7%[59 µM]	-3%
O=C(/C=C/c1ccco1)Nc1cccc(NC(=O)/C=C/c2ccco2)n1	.	-7%	3%	?	10µM*	?
COc1ccc(C(c2c(O)ccc3ccccc23)N2CCOCC2)c(OC)c1 (stereo not drawn)	2%	-4%	-23%	89µM*	32µM*	-10%
Cc1c(N=C2NN=C(c3ccc(Cl)cc3)CS2)c(=O)n(-c2ccccc2)n1C	3%	1%	50µM*	-30%	10µM*	-26%
CC1=C(C#N)C(c2cccnc2)C2=C(N1)c1ccccc1C2=O (stereo not drawn)	5%	12%	16%	-9%	35µM*	-35%
